# Results taken from PubChem BioAssay (NCI).
# Compounds without any hit were thinned out: in the full panel of roughly 79,000, 15% have a hit. Unmarked numbers belong to inactive results. Activity calls are given as the source filed them. No stated cut-off is given here; in the data, active means growth inhibition above about 70%; inactive means the rest.
# Assay: NCI Yeast Anticancer Drug Screen. Data for the cln2 rad14 strain (AID 165);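 further: 0% = growth equal to vehicle treated cultures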
# Details: S. cerevisiae cln2 rad14 strain, at 50.0 µM (retest, dose inferred, filed as 5.0), hits give high values
# Summary of the method: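 Readout is yeast growth inhibition versus vehicle-treated controls, using a strain with cln2 and rad14 alterations exposed to compound.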
row,SMILES,growth inhibition
1,OC1C2COc3nc4ccccc4n3C(O2)C1O (configuration not stated),-56%
2,CN(C)CC1Cc2ccsc2C1=O (configuration not stated),76% (active)
3,CCCC(O)C[N+](=O)[O-] (configuration not stated),1%
4,CC1=NC(C)=C(/C(C)=N/NC(=O)c2ccccc2O)C(C)/C1=C(/C)NNC(=O)c1ccccc1O (configuration not stated),-2%
5,O=[N+]([O-])c1cccc(S(=O)(=O)N/N=C/c2cc(I)cc([N+](=O)[O-])c2O)c1,2%
6,CNC(=O)OC(C)CN1c2ccccc2Sc2ccc(Cl)cc21 (configuration not stated),98% (active)
7,O=[N+]([O-])c1ccc(NSc2ccccc2)cc1,99% (active)
8,CCOc1ccc2c(c1)nc1ccccc1[n+]2CC,9%
9,O=C1C=CC(=O)c2c(O)c(N3CCN(CCO)CC3)c(Cl)c(O)c21,82% (active)
10,O=C1CSC(c2cccc([N+](=O)[O-])c2)N1c1ccc(-c2ccc(-n3c(-c4ccccc4)nc4ccccc4c3=O)cc2)cc1 (configuration not stated),48%
11,CCC(=O)c1ccc2ccc3ccccc3c2c1,45%
12,N#CSCc1c(Cl)cccc1Cl,94% (active)
13,O=[N+]([O-])/C(C(Cl)=C(Cl)Cl)=C(/Sc1ccccc1)N1CCOCC1,99% (active)
14,COc1c2occc2c(OC)c2c(C)c(C(=O)OCCN3CCOCC3)oc12,2%
15,COc1cnn(-c2ccccc2)c(=O)c1SCc1ccc(Cl)c(Cl)c1,23%
16,COc1ccc(/C=C/c2c[n+]([O-])ccc2[N+](=O)[O-])cc1,95% (active)
17,CS(=O)(=O)OCCCN(CCCOS(C)(=O)=O)c1ccc(C=Nc2ccc(-c3csc(COc4ccc(Br)cc4Br)n3)cc2)cc1,83% (active)
